# From paper PMC13083723 (Patterns, 2026)
# In all, about 5,400 compounds went through this assay and about 190 (3.5%) showed an effect of 50% or more. Many of the other results were omitted from the sample, so strong results are more common in it than they were. Positions of bridges follow the written chain, without caps; N, C: chain ends. Non-standard residues stand in square brackets, D forms with d. Residues, ends and D or L forms follow the SMILES beside them. ξ: configuration not given here. *: point of attachment. Heptanoyl(5-Me) = CCC(C)CCCC(=O)*; ξThr(3R) = C[C@@H](O)C(N)C(=O)O; Dab = NCC[C@H](N)C(=O)O
# System: Vero-E6
# Test: primary screen, phospholipidosis by LipidTOX staining; higher = more effect of the substance
# Conditions: 10 µM
# In short: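 Drug-induced phospholipidosis detected with HCS LipidTOX Red reagent in Vero-E6 cells. Compounds tested at 10 μM, with amiodarone (10 μM) as positive control and DMSO (0.1 v/v %) as vehicle.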
row,SMILES,result_ITMP [%]
1,CC(=O)NCC(=O)N1[C@@H]2CC[C@H]1c1ccc(Nc3ncc(C(F)(F)F)c(NC4CCC4)n3)cc12,2.85
2,CCCCCCCCCC(=O)O[C@H]1CC[C@H]2[C@@H]3CCC4=CC(=O)CC[C@@H]4[C@H]3CC[C@]12C,-0.22
3,CC1(C)CC[C@]2(C(=O)O)CC[C@]3(C)[C@H](C(=O)C=C4[C@@]5(C)C=C(C#N)C(=O)C(C)(C)[C@@H]5CC[C@]43C)[C@@H]2C1,-1.94
4,Cn1ncc(Cl)c1-c1cc(C(=O)N[C@H](CN)Cc2cccc(F)c2)sc1Cl,69.5
5,C[C@H](N)C(=O)N[C@@]1(C(=O)O)C[C@@H](Sc2nnc[nH]2)[C@H]2[C@H](C(=O)O)[C@H]21,-1.74
6,CN1C2C=C(c3sccc3Br)CC1CC2 (stereo not drawn),6.82
7,c1ccc(CC(c2ccccc2)N2CCCCC2)cc1 (racemic),6.03
8,O=C([O-])c1nc(=O)[nH]c(=O)[nH]1,-2.23
9,CC(=O)c1ccc2c(c1)C(=O)C1(CC1)O2,0.63
10,Cc1cc(Nc2ccc(NC(=O)c3ccc(Nc4ccnc5ccccc45)cc3)cc2)nc(N)n1,13.5
11,CCCCCCCCCCCCCC(=O)[O-].CCCCCCCCCCCCCC(=O)[O-].NC1CCCCC1N.[Pt+2],0.26
12,CC1(C)[C@@H]2CC[C@@]1(C)C(=O)C2 [R4A_0000828_001 / SPE_K10034334],-2.3
13,CCCCCN(C)CCC(O)(P(=O)([O-])O)P(=O)(O)O,3.23
14,Cc1cccc(-c2nc(C(C)(C)C)[nH]c2-c2ccc3nccnc3c2)n1,-5.96
15,CC1(C)S[C@@H]2[C@H](NC(=O)C(C(=O)[O-])c3ccccc3)C(=O)N2[C@H]1C(=O)[O-] (stereo partly drawn),-1.48
16,Cc1c[nH]c(=O)n(CCCN2CCN(c3ccccc3OCC(F)(F)F)CC2)c1=O,-1.42
17,C=CC(=O)Nc1cc2c(Nc3ccc(F)c(Cl)c3)ncnc2cc1OCCCN1CCOCC1,4.03
18,CCOc1ccc(-c2ccc(Cn3c(CC(C)(C)C(=O)[O-])c(SC(C)(C)C)c4cc(OCc5ccc(C)cn5)ccc43)cc2)cn1,0.09
19,COc1ccc(C(=O)c2c(C)n(CCN3CCOCC3)c3ccccc23)cc1,0.58
20,CN1CCC(OC(c2ccccc2)c2ccccc2)CC1,26.1
21,Cc1ccccc1N(C)C(=O)c1ccc(S(=O)c2nccs2)c([N+](=O)[O-])c1 (stereo not drawn),70.1
22,Cn1cnc2c(NCc3ccccc3)nc(NCCO)nc21,-1.91
23,c1ccc(CNc2nc(NCc3ccccc3)c3ccccc3n2)cc1,58.9
24,CC(CN(C)C)CN1c2ccccc2CCc2ccccc21 (stereo not drawn),34.6
25,CC(C)CCC[C@@H](C)[C@H]1CC[C@H]2[C@@H]3CCC4=CC(=NO)CC[C@]4(C)[C@H]3CC[C@]12C,-0.61

row,SMILES,result_ITMP [%]
1,CN[C@@H]1Cc2cccc3nc(O)n(c23)C1,5.61
2,CC[C@]1(O)C[C@@H]2C[N@@](CCc3c([nH]c4ccccc34)[C@@](C(=O)OC)(c3cc4c(cc3OC)N(C=O)[C@H]3[C@@](O)(C(=O)OC)[C@H](OC(C)=O)[C@]5(CC)C=CCN6CC[C@]43[C@@H]65)C2)C1,1.05
3,CCCCCCCCC(=O)N[C@H](CN1CCCC1)[C@H](O)c1ccc2c(c1)OCCO2,63.4
4,CCC(=O)O[C@H]1CCC2C3CCC4=CC(=O)CC[C@]4(C)C3CC[C@@]21C (stereo partly drawn),5.62
5,CC(C)(C)NCC(O)COc1cccc2c1C[C@H](O)[C@H](O)C2 (mixture of isomers),-2.49
6,Nc1nc2[nH]nnc2c(=O)[nH]1,1.34
7,O=C(NC1CCN(CCCCC2(C(=O)NCC(F)(F)F)c3ccccc3-c3ccccc32)CC1)c1ccccc1-c1ccc(C(F)(F)F)cc1,62.5
8,CCCNCC(O)COc1ccccc1C(=O)CCc1ccccc1 (stereo not drawn),86.6
9,Cc1c(-c2ccc(-c3ccccc3F)cc2)nc2ccc(F)cc2c1C(=O)[O-],5.08
10,CN(C)CC[C@@H](c1ccc(Cl)cc1)c1ccccn1 [R4A_0004036_001 / SPE_K39462424],22.6
11,COc1ccc(C(=O)NCc2ccc(OCCN(C)C)cc2)cc1OC,6.48
12,CC(=O)O[C@H]1CC[C@@]2(C)C(=CC[C@@H]3[C@@H]2CC[C@]2(C)C(c4cccnc4)=CC[C@@H]32)C1,2.09
13,O=C(NCCN1CCC2(CC1)C(=O)NCN2c1cccc(F)c1)c1ccc(F)c(F)c1,60.1
14,NC(=O)OC[C@@H]1[C@H](NC(=O)/C(=N\OCC(=O)[O-])c2csc(N)n2)C(=O)N1S(=O)(=O)[O-],0.72
15,COc1cc(OC)cc(N(CCNC(C)C)c2ccc3ncc(-c4cnn(C)c4)nc3c2)c1,55.2
16,CCCC1(CCC)CCC2(CCN(CCCN(CC)CC)C2)CC1,109
17,CN1CCC(=C2c3ccccc3CC(=O)c3sccc32)CC1,29
18,Clc1ccc(C(OCCN2CCCCC2)c2ccccc2)cc1 (stereo not drawn),63.9
19,"C[C@@H]1NC(=O)[C@@H]2CCCN2C(=O)[C@H](CC(N)=O)NC(=O)[C@@H]2CSSC[C@H](N)C(=O)N[C@H]3CSSC[C@H](NC1=O)C(=O)NC([C@@H](C)O)C(=O)NCC(=O)N[C@H](C(=O)N[C@@H](Cc1ccc(O)cc1)C(=O)O)CSSC[C@H](NC(=O)[C@H](Cc1ccc(O)cc1)NC(=O)[C@H](CCC(=O)O)NC3=O)C(=O)N2 (stereo partly drawn) (H-CCEYCCNPAC[ξThr(3R)]GCY-OH; disulfide 1-6, 2-10, 5-13)",-6.32
20,CC(C)Cc1ccc(C(C)C(=O)O)cc1 (stereo not drawn) [R4A_0001344_001 / SPE_A17655518],-3.6
21,CCN(CC)C(C)C(=O)c1ccccc1 (stereo not drawn),-5.15
22,O=S(=O)(NCCNC/C=C/c1ccc(Br)cc1)c1cccc2cnccc12,60.8
23,CNC(=O)[C@@H](c1ccccc1)N1CCc2cc(OC)c(OC)cc2[C@@H]1CCc1ccc(C(F)(F)F)cc1,1.25
24,CCCC[C@@H](NC(=O)[C@@H](Cc1cn(C(=O)OC)c2ccccc12)NC(=O)[C@H](CC(C)(C)C)NC(=O)N1[C@H](C)CCC[C@@H]1C)C(=O)[O-],-3.76
25,CNCCCC12CCC(c3ccccc31)c1ccccc12,107

row,SMILES,result_ITMP [%]
1,OCCN1CCN(CC/C=C2/c3ccccc3Sc3ccc(Cl)cc32)CC1,17.9
2,O=C(NC(Cc1c[nH]c2ccccc12)C(=O)[O-])c1ccc(Cl)cc1 (stereo not drawn),-0.44
3,CC1CCC(O)C/C1=C\C=C1/CCCC2(C)C1CCC2C(C)/C=C/C(C)C(C)C (stereo not drawn),0.34
4,Cc1c(N(C)CS(=O)(=O)[O-])c(=O)n(-c2ccccc2)n1C,-4.64
5,Cn1cc(/C=C2/C(=O)Nc3cccnc32)c2ccccc21,2.75
6,CC[C@H]1[C@@H](O)[C@@H]2[C@H](CC[C@]3(C)[C@@H]([C@H](C)CCC(=O)O)CC[C@@H]23)[C@@]2(C)CC[C@@H](O)C[C@@H]12,-0.78
7,CS(=O)(=O)c1ccc(-c2cn3ccccc3n2)cc1,-2.12
8,OC1(c2ccc(Cl)c(C(F)(F)F)c2)CCN(CCCC(c2ccc(F)cc2)c2ccc(F)cc2)CC1,36.2
9,CCOc1cc(C(C)(C)C)ccc1C1=N[C@@](C)(c2ccc(Cl)cc2)[C@@](C)(c2ccc(Cl)cc2)N1C(=O)N1CCN(CCCS(C)(=O)=O)CC1,106
10,Cc1onc(O)c1CC(N)C(=O)O (racemic) [R4A_0004356_001 / SPE_A34716233],0.42
11,COc1cc2c(N3CCN(C(=O)Nc4ccc(OC(C)C)cc4)CC3)ncnc2cc1OCCCN1CCCCC1,23
12,C[C@@H](NCCCc1cccc(C(F)(F)F)c1)c1cccc2ccccc12,61.8
13,C[C@@H]1CN(Cc2ccc(F)cc2)[C@@H](C)CN1C(=O)c1cc2c(C(=O)C(=O)N(C)C)cn(C)c2cc1Cl,-5.07
14,C[C@@H]1CC2C3CCC4=CC(=O)C=C[C@]4(C)[C@@]3(F)[C@@H](O)C[C@]2(C)[C@@]1(O)C(=O)COP(=O)([O-])[O-] (stereo partly drawn),-3.97
15,CCn1c2ccccc2c2cc(CNC)ccc21,73.3
16,C[C@]12CC[C@H](O)CC1=CC[C@@H]1[C@@H]2CC[C@]2(C)C(c3cccnc3)=CC[C@@H]12,-5.26
17,C[N+](C)(C)CC(=O)[O-],-1.21
18,N=C(N)SCc1ccc(B(O)O)cc1,-0.1
19,NC(N)=NC(=O)c1cnn(-c2cccc3ncccc23)c1C1CC1,-1.94
20,COc1ccc2cc(-c3[nH]c(-c4ccc(S(C)=O)cc4)nc3-c3ccncc3)ccc2c1 (stereo not drawn),-3.68
21,CCC(C)CCCC(=O)N[C@@H](CCN)C(=O)N[C@H](C(=O)N[C@@H](CCN)C(=O)N[C@H]1CCNC(=O)[C@H]([C@@H](C)O)NC(=O)[C@H](CCN)NC(=O)[C@H](CCN)NC(=O)[C@H](CC(C)C)NC(=O)[C@@H](CC(C)C)NC(=O)[C@H](CCN)NC1=O)[C@@H](C)O (stereo partly drawn) [R4A_0005175_001 / SPE_A36456202] ({Heptanoyl(5-Me)}-[Dab]T[Dab][Dab][Dab][dL]L[Dab][Dab]T; lactam 4-C),-0.45
22,COc1ccc(CCN)cc1OC,-4.61
23,COc1cccc(Nc2ncnn3ccc(CN4CC[C@@H](N)[C@H](O)C4)c23)c1,59
24,O=C([O-])C(Cl)Cl,-4.51
25,c1cc2c(cc1C1CCCCC1)c1c3n2CCNC3CCC1 (stereo not drawn),84.2
